Data on six molecules can be found in PubChem BioAssay AID588783 (NMMLSC, 2011).

Entries with a potency or affinity are not part of this list. Active and inactive are the calls of the source.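 Rule for the calls: active = inhibition of specific binding of 40% or more; inactive = inhibition of specific binding below 40%.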

The subject of the assay is beta-arrestin 1 peptide binding to AP-2 beta2-adaptin appendage (human). As to the kind of experiment: beta-arrestin/AP2 interaction blockers, potency – biochemical, cherry pick 1, beta2-adaptin appendage, flow cytometry, dose response (AID 588783). The following applies: Bead flow cytometry, FITC-arrestin peptide binding GST-AP2; at 9.12 µM; stronger effect = higher value.
With `Nc1c(C(=O)NC2CC2)sc2nc3c(c(-c4ccco4)c12)CC/C3=C/c1ccco1`, the inhibition of specific binding is 22% (inactive). With `O=C(NCC1COc2ccccc2O1)c1ccc(NC(=O)C(c2ccccc2)c2ccccc2)cc1` (stereo unspecified) the figure was 7% (inactive); with `COC(=O)c1ccccc1N/C=C1\CCc2c(c(C)nn2-c2ccccn2)C1=O`, 7% (inactive). With `COc1cc(C2Nc3cccc4cccc(c34)N2)cc(OC)c1O` the figure was 12% (inactive); with `CN1c2ccccc2N(C)C1(C)c1ccccc1`, 3% (inactive); with `Cc1nn(-c2ccccn2)c2c1C(c1ccsc1)C1=C(CCCC1=O)N2` (stereo unspecified), 12% (inactive).
